Measured values published in PubChem BioAssay (NCATS).
Inconclusive results are not listed. A number with no mark means an inactive call. Calls of active or inactive are those of the source. Unless noted, the call rests on the fitted dose curve; in most records, active means well fitted inhibition curve with a large enough effect; inconclusive means small, poorly fitted or top-dose-only effect; inactive means no such curve, though single readings can be large or run the other way.

assay: Primary qHTS for small molecule stabilizers of the endoplasmic reticulum resident proteome: Secreted ER Calcium Modulated Protein (SERCaMP) assay (AID 1508630); details: SH-SY5Y GLuc-SERCaMP (Gaussia luciferase released on ER calcium loss) secretion, thapsigargin, luminescence; series mostly up to 38.4 µM; activity change, negative = inhibition: at the top concentration; further: on the % scale 0 is the no-effect control and ±100 the full control effect
Outline: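 The SH-SY5Y reporter protocol was run at 3 concentrations up to 38.3 uM (primary) or 11 concentrations (follow-up): 16 h compound, 100 nM thapsigargin for 4 h, then extracellular luciferase luminescence.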

Structure (SMILES)	activity change, negative = inhibition [%]	Potency
NC1CCN(c2cccc(Cl)n2)CC1	-18.3	–
C[C@H]1O[C@@H](n2cc(F)c(=O)[nH]c2=O)[C@H](O)[C@@H]1O	-17.4	–
CCCCCCCCCCCCCCCC(=O)NCCO	–	inactive
CCN(CC)CCCC(C)Nc1c2ccc(Cl)cc2nc2ccc(OC)cc12 (centres undefined)	–	inactive
CN(C)CC[C@@H](c1ccc(Cl)cc1)c1ccccn1	-23.9	–
COc1ccc(Cl)cc1C(=O)NCCc1ccc(S(=O)(=O)NC(=O)NC2CCCCC2)cc1	–	inactive
CC(=O)NC(Cc1ccccc1)C(=O)O (centres undefined)	-16	–
CC[C@H]1CN2CCc3cc(OC)c(OC)cc3[C@@H]2C[C@@H]1C[C@H]1NCCc2cc(OC)c(OC)cc21	–	inactive
OCCN1CCN(CCCN2c3ccccc3Sc3ccc(Cl)cc32)CC1	-19.7	–
C[C@H](NC(CCc1ccccc1)C(=O)O)C(=O)N1CCC[C@H]1C(=O)O (some centres undefined)	28.6	–
CC1=C(CC(=O)O)c2cc(F)ccc2/C1=C\c1ccc(S(C)=O)cc1 (centres undefined)	–	inactive
N=c1c[n+](N2CCOCC2)[n-]o1	-29.6	–
NC(N)=NCCC[C@H](N)C(=O)O	–	inactive
O=C1NC(=O)[C@@]2(CCOc3ccc(F)cc32)N1	-11	–

assay: A High-Content qHTS Against Drug Library for the Identification of Small Molecules that Inhibit DYT1 Early Onset Primary Dystonia-Associated Cell Pathology (AID 1645839; calls by dose curve); details: HEK293 Flp-In EGFP-delE TorsinA, punctate imaging, 48 h; series mostly up to 46.1 µM; % pathology change, negative = correction: at the top concentration
Outline: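 Cells were seeded and left for 24 h, then dosed with compound alongside tetracycline induction of mutant EGFP-TorsinA. They were incubated for 48 h, fixed in 4% paraformaldehyde, permeabilized and imaged for mislocalization (%pathology) and cell count.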

Structure (SMILES)	% pathology change, negative = correction [%]
CNCC(O)c1ccc(O)c(O)c1 (centres undefined)	6.86
C[C@H]1O[C@@H](n2cc(F)c(=O)[nH]c2=O)[C@H](O)[C@@H]1O	2.23
CCCCCCCCCCCCCCCC(=O)NCCO	13.8
CN(C)CC[C@@H](c1ccc(Cl)cc1)c1ccccn1	-9.49
COc1ccc(Cl)cc1C(=O)NCCc1ccc(S(=O)(=O)NC(=O)NC2CCCCC2)cc1	-27.5
CC(=O)NC(Cc1ccccc1)C(=O)O (centres undefined)	-2.99
CC1=C(CC(=O)O)c2cc(F)ccc2/C1=C\c1ccc(S(C)=O)cc1 (centres undefined)	9.58
CN1CCC[C@@H]1Cc1c[nH]c2ccc(CCS(=O)(=O)c3ccccc3)cc12	-10.3
O=C1NC(=O)[C@@]2(CCOc3ccc(F)cc32)N1	11.1
COC(=O)C1=C(C)NC(C)=C(C(=O)OC)C1c1ccccc1[N+](=O)[O-]	-23.5
